# AID504770: growth inhibition of E. coli YBA685, primary screen, V. cholerae RctB inhibitors; E. coli YBA685 rctB-dependent plasmid, OD600 growth, 3 h; stronger effect = lower value; z-score (concentration not given with the values); 130,000 compounds, 0.27% hits; in the data active means z-score below about -2, passing the limit was not always enough
# Mtb MenB inh: M. tuberculosis MenB inhibitors, primary screen, biochemical, absorbance; AID 540299, 2011; 1,4-dihydroxy-2-naphthoyl-CoA synthase (Mycobacterium tuberculosis (strain ATCC 25618 / …; inhibition, % (test concentration not listed); 100,000 compounds, 0.43% hits; MenB enzyme assay, absorbance read-out; in the data active means inhibition above about 21%, passing the limit was not always enough
# Target sequence (P9WNP5 whole entry, looked up): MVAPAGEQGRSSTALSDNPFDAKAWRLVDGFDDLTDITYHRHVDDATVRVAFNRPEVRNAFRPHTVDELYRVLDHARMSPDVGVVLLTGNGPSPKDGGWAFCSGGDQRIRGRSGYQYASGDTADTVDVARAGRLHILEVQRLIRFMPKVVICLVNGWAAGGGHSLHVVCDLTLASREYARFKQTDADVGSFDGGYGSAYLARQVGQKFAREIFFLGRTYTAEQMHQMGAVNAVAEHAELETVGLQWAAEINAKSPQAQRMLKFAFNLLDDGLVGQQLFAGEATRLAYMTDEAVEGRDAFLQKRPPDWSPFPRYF
# MbtI inh: MbtI salicylate synthase inhibitors, primary screen, biochemical, fluorescence intensity; P9WFX0; purified MbtI enzyme, fluorescence intensity read-out; inhibition, % (concentration not given with the values); 100,000 compounds, 0.89% hits; in the data active means inhibition mostly above about 56%, no sharp cut-off; inactive means mostly below about 77%
# PV pol inh: poliovirus RdRp elongation inhibitors, primary screen, biochemical, fluorescence polarization, total intensity. Genome polyprotein (Poliovirus type 1 (strain Mahoney)), P03300. poliovirus polymerase elongation; stronger effect = lower value. % elongation, % (compound at 16.7 µg/mL). 150,000 compounds, 0.66% hits; in the data active means % elongation below about 90%
# The depositor's hits bear a star; nt = no result shown. An excerpt weighted towards active compounds, which were near 1.5% of everything screened.
SMILES,AID504770,Mtb MenB inh,MbtI inh,PV pol inh
COc1cccc(OC(=O)CSc2nnc(-c3ccc4c(c3)OCO4)o2)c1,nt,nt,nt,87*
CC(C)(C)c1nn2cnnc2n(NC(=O)Nc2cccc(Cl)c2)c1=O,-3.5*,-9,-4,105
O=C(/C=C/Sc1nc2ccccc2o1)c1ccccc1,0.3,-6,54*,97
COc1ccc(CN2C(=O)C=CC2=O)cc1,-1.4,nt,nt,nt
S=c1[nH]n(Cc2ccccc2)c(=NCc2ccccc2)s1,-0.95,nt,65*,95
CC1(C)C2CCC1(C)C(OCC[N+]1(C)CCCC1)C2 (stereo not given),1.5,8,2,105
C=CCn1c(Cc2ccc(O)c(Cl)c2)n[nH]c1=S,2.9,-18,93*,101
CCCCCCCc1c(C#N)c(N)[nH]c(=S)c1C#N,0.35,-52,97*,69*
COc1ccc(NS(=O)(=O)c2ccc3oc(SC)nc3c2)cc1,0,-48,92*,82*
Cc1ccc(CC(=S)N2CCOCC2)cc1,-0.25,2,69*,96
CC1CC(C)CN(CCN)C1 (stereo not given),-0.25,52*,-6,101
O=C(O)C1CC(c2ccc(F)cc2)=NO1 (stereo not given),-0.65,15,nt,84*
O=C(CSc1cc(Cl)ccc1Cl)NCCN1CCOCC1,-0.9,nt,-9,103
COc1ccc(/C=c2\sc3ncnn3c2=O)cc1,-0.3,-27,-10,89*
COc1cccc(C2C(C#N)=C(N)Oc3c2c(=O)n(C)c(=O)n3C)c1 (stereo not given),-0.75,-42,-20,101
Cc1nn(CCC(N)=S)c2nc(-c3ccccc3)ccc12,-1.1,-29,175,73*
N#Cc1c(Cl)nc(N2CCOCC2)c(Cl)c1Cl,-0.1,-20,-9,104
O=c1[nH][nH]c(=S)n1CC1CCCO1 (stereo not given),0.05,-17,83,95
C=CCn1c(NCc2ccccc2)nc2ccccc21,-0.75,-3,nt,106
Cc1ccsc1C(=O)N1CCCSC1=Nc1ccccc1,-0.35,13,14,111
CCN1CCN(CCC(=O)Nc2ccc(-c3ccccc3)cc2)CC1,-0.4,nt,14,100
CCCCCOc1ccc(C(=O)CCN2CCOCC2)cc1,0.05,-7,92*,103
NCC(=O)Nc1ccc(Br)cc1,-1.1,1,-7,100
CC(C)c1nc(=S)[nH][nH]1,0.2,-8,87*,84*
CC(C)(C)C(=O)Nc1sc2c(c1C(=O)O)CCCC2,1.1,nt,nt,nt
SMILES,AID504770,Mtb MenB inh,MbtI inh,PV pol inh
CCOC(=O)c1c(C)oc(NC(=O)c2nn(Cc3ccccc3)c(=O)c3ccccc23)c1C#N,1.8,4,15,98
NC(CO)C12CC3CC(CC(C3)C1)C2 (stereo not given),2.5,nt,2,103
Cc1ccc2occ(CC(=O)N(Cc3ccccc3Cl)C3CCS(=O)(=O)C3)c2c1 (stereo not given),nt,nt,nt,-14*
O=C(/C=C/c1ccccc1)Oc1ccccc1,2.2,-11,5,104
CCN(CC)c1ccc(C=C2C(=O)OC(c3ccccc3)OC2=O)cc1 (stereo not given),-0.7,-8,nt,115
CC(C)c1ccc(-c2nnn(Cc3cc(=O)n4ccsc4n3)n2)cc1,-2.2*,-4,-51,104
NC(=O)c1c(N)sc2c1CCCCC2,-1.3,-36,32,78*
CN(C)C1(CNCc2cnn(-c3ccccc3)n2)CCCCC1,0,8,-1,88*
Cc1ccc(-n2nc(C)c3c(C(=O)NC4CCCC4)cc(C)nc32)cc1,0.7,16,-5,97
CC(C)(C)C1=NN(c2nc3ccc(Cl)cc3s2)C(=O)C1,1.4,9,60*,106
Cc1cccc(C)c1Nc1c(-c2ccccc2F)nc2cccc(C)n12,nt,nt,nt,88*
CO/N=C(/C(=O)N[C@@H]1C(=O)N2C(C(=O)O)=C(COC(C)=O)CS[C@H]12)c1csc(N)n1,-3.1*,4,-15,100
O=C(Nc1ccc2[nH]c(=O)[nH]c2c1)NC1CCCCC1,0.1,21,3,90*
Cc1cccc2nc(-c3ccccn3)c(Nc3ccc(F)cc3)n12,nt,nt,nt,120
O=C(O)c1ccc2c(c1)CCCN2,0.75,nt,nt,nt
N=C1S/C(=C\c2ccc(-c3ccccc3F)o2)C(=O)N1c1ccc2c(c1)OCO2,0.4,-11,-26,99
CC(C)c1cc(N)on1,-2.2*,-12,-16,99
O=C(CC1SC(=NC2CCCC2)NC1=O)NCc1ccc(Cl)cc1 (stereo not given),0.5,9,17,99
O=C(Nc1ccc(Cl)c(-c2nc3cc(Cl)ccc3o2)c1)c1cc2ccccc2o1,nt,nt,nt,105
O=C(CC(C(=O)O)c1cccc(Cl)c1)c1ccccc1 (stereo not given),0.2,nt,nt,nt
CC1(C)C2CCC1C(O)C2O (stereo not given),1.4,9,17,103
O=S(=O)(c1cccs1)N1CCCN(S(=O)(=O)c2cccs2)CC1,1.1,26*,3,102
CNc1ccccc1C(C)(C)c1cc(-c2ccc(Cl)cc2)no1,-0.8,-56,8,99
Cc1cc(C)c(C#N)c(=S)[nH]1,2.4,-19,90*,101
CC(C)(C)c1ccc(C(=O)Nc2c(C(=O)c3ccc(F)cc3)oc3ccccc23)cc1,nt,nt,nt,107
SMILES,AID504770,Mtb MenB inh,MbtI inh,PV pol inh
O=C(CSc1ncc(C(F)(F)F)cc1Cl)N1CCNC1=O,1.2,3,58*,104
N/C(=N\OC(=O)c1ccc(Br)o1)c1ccncc1,-2.4*,0,7,105
O=C(O)C1CSC(c2cccnc2)=N1 (stereo not given),1.5,nt,2,nt
O=C(NCc1ccccc1)NCc1cccn1Cc1ccccc1,0,-8,-18,100
CC(C)Cc1nnc(NS(C)(=O)=O)s1,-0.1,-31,95*,102
Cc1nn(Cc2c(Cl)cccc2Cl)c(Cl)c1CN1CCN(CC(=O)N2CCCC2)CC1,1.7,15,5,87*
CCOC(=O)C1=NN(c2ccc(C)cc2)C2C(=O)N(c3ccc(Cl)cc3)C(=O)C12 (stereo not given),-0.6,-2,8,101
CC(C)(C)C1=Nn2c(nnc2-c2ccccc2)SC1,-0.4,-1,64*,93
NC(N)=NCCN1CCOCC1,0.45,21,2,102
COC(=O)C1=NC=CN2CCS(=O)(=O)N=C12,0.2,-29,18,nt
NC(=S)N/N=C1/C(=O)c2cccc3cccc1c23,-1.1,-13,76*,100
CN(C)S(=O)(=O)c1cccc(C(=O)N=C=S)c1,-0.25,-67,96*,70*

# Screens deposited in PubChem by ICCB-Longwood Screening Facility, Harvard Medical School.
